In PubChem BioAssay AID411 (National Center for Advancing Translational Sciences (NCATS), 2006):
Out of some 72,000 compounds screened, about 1,600 (2.2%) were called active. Calls follow the shape of the dose curve; as a rule, active = well fitted inhibition curve with a large enough effect; inconclusive = small, poorly fitted or top-dose-only effect; inactive = flat fitted curve, though single readings scatter. Only a selection was taken, and actives are over-represented in it overall.

What follows are compounds tested against Luciferin 4-monooxygenase (Photinus pyralis) (UniProt P08659) (assay: qHTS Assay for Inhibitors of Firefly Luciferase). Conditions: purified firefly luciferase, luminescence, 8 min; series mostly up to 57.1 µM.
Description: To aid in the interpretation of high-throughput screening (HTS) results derived from luciferase-based assays, we used quantitative HTS, an approach that defines the concentration-response behavior of each library sample, to profile the ATP-dependent luciferase from Photinus pyralis against more than 72 000 samples. Luciferase (PKLight, Cambrex Corporation) was assayed for its ability to generate light using ATP and luciferin as substrates. The ATP concentration in the assay (10 uM) was within the linear range of enzyme activity for the assay conditions used. See following reference for further details: [1] Auld DS, Southall NT, Jadhav A, Johnson RL, Diller DJ, Simeonov A, Austin CP, Inglese J. Characterization of chemical libraries for luciferase inhibitory activity. J Med Chem. 2008 Apr 24;51(8):2372-86. Auld DS, Zhang YQ, Southall NT, Rai G, Landsman M, Maclure J, Langevin D, Thomas CJ, Austin CP, Inglese J. A Basis for Reduced Chemical Library Inhibition of Firefly Luciferase Obtained from Directed Evolution. J. Med. Chem., 2009, 52 (5), pp 1450#1458 [3] Auld DS, Thorne N, Nguyen DT, Inglese J. A specific mechanism for nonspecific activation in reporter-gene assays. ACS Chem Biol. 2008 Aug 15;3(8):463-70. Auld DS, Thorne N, Maguire WF, Inglese J. Mechanism of PTC124 activity in cell-based luciferase assays of nonsense codon suppression. Proc Natl Acad Sci U S A. 2009 Mar 3;106(9):3585-90. Inglese J, Auld DS, Jadhav A, Johnson RL, Simeonov A, Yasgar A, Zheng W, Austin CP. Quantitative high-throughput screening: a titration-based approach that efficiently identifies biological activities in large chemical libraries. Proc Natl Acad Sci U S A. 2006 Aug 1;103(31):11473-8.
Four uL of substrate mix (final concentration, 50 mM imidazole pH 7.2, 50 mM KCl, 7 mM MgCl2, 10 uM ATP, 0.01% Tween 20, 0.05% BSA) was dispensed into white 1536 well plates. Twenty-three nL of compound was delivered by a pin tool and 2 uL of luciferase detector mix (PKLight, Cambrex) was added. Following 8-minute incubation at ambient temperature, luminescence was measured by a ViewLux (Perkin Elmer) at 5 seconds exposure/plate.
% is scaled to controls: 0 for no effect and ±100 for the full control effect; potency is read from the fitted curve at half-maximal effect.
Also: nearly all actives have a fitted effect of over 40% in size.

Chain of Luciferin 4-monooxygenase (Photinus pyralis) (P08659 whole entry, looked up): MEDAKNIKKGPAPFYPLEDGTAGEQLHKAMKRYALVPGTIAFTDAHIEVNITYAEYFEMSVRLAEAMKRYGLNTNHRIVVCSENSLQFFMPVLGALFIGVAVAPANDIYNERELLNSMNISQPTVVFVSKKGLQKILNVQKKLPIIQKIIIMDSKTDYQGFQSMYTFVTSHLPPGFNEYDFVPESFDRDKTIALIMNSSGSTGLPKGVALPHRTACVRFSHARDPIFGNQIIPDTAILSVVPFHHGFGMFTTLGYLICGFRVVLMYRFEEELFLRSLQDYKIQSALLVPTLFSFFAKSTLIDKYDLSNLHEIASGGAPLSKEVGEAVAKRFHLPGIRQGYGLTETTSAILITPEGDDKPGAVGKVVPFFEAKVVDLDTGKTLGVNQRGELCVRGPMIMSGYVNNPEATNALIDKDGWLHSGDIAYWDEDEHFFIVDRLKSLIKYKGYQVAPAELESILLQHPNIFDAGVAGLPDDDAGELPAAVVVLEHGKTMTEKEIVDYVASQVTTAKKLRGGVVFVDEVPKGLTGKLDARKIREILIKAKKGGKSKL

`COc1ccc(NC(=O)Nc2cccc3cccnc23)cc1` was tested. Which Potency did it give?
Its Potency is 5.01 µM (active).

Which activity change, negative = inhibition does the source give for `CC[C@]1(O)C(=O)OCc2c1cc1n(c2=O)Cc2cc3ccccc3nc2-1` here?
The activity change, negative = inhibition was 1.26% [at 11.4 µM] (inactive).

How did the activity change, negative = inhibition turn out when `CC(C)(c1ccc(OC[C@@H]2CO2)cc1)c1ccc(OC[C@H]2CO2)cc1` was run?
Its activity change, negative = inhibition is “inactive”.

Which activity change, negative = inhibition does the source give for `c1ccc(CN2CC[C@@]3(CCCNC3)C2)cc1` here?
The activity change, negative = inhibition was 0.194% [at 11.4 µM] (inactive).

`Cc1cccc([C@H](C)c2cnc[nH]2)c1C` was tested. Which activity change, negative = inhibition did it give?
Its activity change, negative = inhibition is “inactive”.
